Results filed as inconclusive are left out. Calls of active or inactive are those of the source. Unless noted, calls come from the whole dose curve; as a rule, active = well fitted curve in the direction sought with a large enough effect; inconclusive = small, poorly fitted or top-dose-only effect, or another doubt; inactive = no such curve, though single readings can be large; an effect the other way counts as inactive or inconclusive.
Key:
[1] = qHTS profiling for inhibitors of Plasmodium falciparum proliferation (AID 504749); note: nearly all actives have a fitted effect of over 60% in size; note: potency is the fitted concentration of half-maximal effect;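 for activity, negative = inhibition: 0% = DMSO vehicle and full inhibition = artemisinin control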; conditions: P. falciparum in erythrocytes, SYBR Green DNA, 72 h
Method in brief: (§1)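 Each compound contacts P. falciparum-infected red blood cells for 72 h at 37 C; lysis buffer (Tris, EDTA, saponin, Triton X, SYBR Green I) is added and fluorescence measured next morning; values normalized to controls.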

3D7 = assay: as above; conditions: P. falciparum in erythrocytes, SYBR Green DNA, 72 h; series mostly up to 28.7 µM
Method in brief: as §1

7G8 = assay: as above; conditions: P. falciparum in erythrocytes, SYBR Green DNA, 72 h; series mostly up to 28.7 µM
Method in brief: as §1

AA1029 = assay: as above; conditions: P. falciparum in erythrocytes, SYBR Green DNA, 72 h; series mostly up to 28.7 µM
Method in brief: as §1

AS120 = assay: as above; conditions: P. falciparum in erythrocytes, SYBR Green DNA, 72 h; series mostly up to 28.7 µM
Method in brief: as §1

ATS189 = assay: as above; conditions: P. falciparum in erythrocytes, SYBR Green DNA, 72 h; series mostly up to 28.7 µM
Method in brief: as §1

ATS95 = assay: as above; conditions: P. falciparum in erythrocytes, SYBR Green DNA, 72 h; series mostly up to 28.7 µM
Method in brief: as §1

C2A = assay: as above; conditions: P. falciparum in erythrocytes, SYBR Green DNA, 72 h; series mostly up to 28.7 µM
Method in brief: as §1

[2] = KB-8-5-11 P-gp reporter qHTS against the NCATS DSHEA and TCM libraries (AID 1919977); conditions: KB-8-5-11 cells; series mostly up to 26.1 µM; note: 0% is about no effect
Method in brief: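 Viability of drug-resistant KB-8-5-11 cells is measured by CellTiter-Glo luminescence following roughly 72 h treatment at 37C. Substances were titrated, with bortezomib as intraplate control.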

[3] = qHTS drug screen for cell cycle checkpoint inhibitors in PARPi-resistant BRCA-mutant ovarian cancer cell lines. (AID 1963452; calls by dose curve); conditions: PEO1/OlaR viability, CellTiter-Glo luminescence, 96 h, stronger effect = lower value
Method in brief: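 PEO1, PEO4 and PEO1/OlaR ovarian cancer cells, 600 per well, exposed 96 h at 37C to a dilution series. Viability read by CellTiter-Glo luminescence, normalized to DMSO and empty wells; activity summarized as Z-AUC.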

[4] = qHTS for identification of novel therapeutic agents for treatment of microphthalmiaassociated transcription factor (MiT) renal cell carcinoma (RCC) (AID 1963991; calls by dose curve; note: potency is the fitted concentration of half-maximal effect;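 for z-score: curves scaled with 100% = DMSO viability and 0% = empty wells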); conditions: CellTiter-Glo, 48 h; for z-score: stronger effect = lower value
Method in brief: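 UOK109/UOK124/UOK145 (TFE3 fusions, three partners); 500 cells/well; MIPE v4.0, 1912 cpds, 11 conc.; 48 h, 37 C; CellTiter-Glo, 15 min RT; lum. Norm.: DMSO 100%, empty 0%.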

[5] = biological target: Cytochrome P450 3A4 (Homo sapiens) (UniProt P08684); assay: qHTS for inhibitors of CYP3A4 against the NCATS DSHEA and TCM libraries (AID 1919971); conditions: recombinant CYP3A4 enzyme activity, luminescence qHTS; series mostly up to 34.1 µM;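 note: % is set by controls: 0 for no effect and ±100 for the full control effect; inhibition lowers luminescence from luciferin made by CYP3A4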
Cytochrome P450 3A4 (Homo sapiens), sequence (P08684 whole entry, looked up, canonical isoform): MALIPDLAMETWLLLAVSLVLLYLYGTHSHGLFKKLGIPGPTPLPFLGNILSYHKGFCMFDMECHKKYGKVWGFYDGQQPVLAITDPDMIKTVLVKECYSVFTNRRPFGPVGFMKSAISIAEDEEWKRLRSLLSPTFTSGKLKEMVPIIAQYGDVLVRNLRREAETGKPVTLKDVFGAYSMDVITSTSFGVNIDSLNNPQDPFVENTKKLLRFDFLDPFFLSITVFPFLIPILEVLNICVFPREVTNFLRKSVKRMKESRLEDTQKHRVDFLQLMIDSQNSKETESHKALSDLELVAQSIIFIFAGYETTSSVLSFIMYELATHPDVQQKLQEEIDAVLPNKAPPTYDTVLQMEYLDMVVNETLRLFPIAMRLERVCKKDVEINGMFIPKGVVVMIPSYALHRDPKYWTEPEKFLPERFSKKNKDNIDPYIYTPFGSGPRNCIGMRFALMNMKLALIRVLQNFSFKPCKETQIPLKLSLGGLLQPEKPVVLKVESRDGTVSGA
Method in brief: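 Concentration-response screening with isoform-matched pro-luciferin substrates. The CYP reaction was initiated by NADPH regenerating solution and ran 30-45 min in darkness at room temperature.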

[6] = biological target: Cytochrome P450 2D6 (Homo sapiens) (UniProt P10635); assay: qHTS for inhibitors of CYP2D6 against the NCATS DSHEA and TCM libraries (AID 1919972); conditions: CYP2D6 enzymatic inhibition, luminescence qHTS; series mostly up to 34.1 µM; note: % is set by controls: 0 for no effect and ±100 for the full control effect
Cytochrome P450 2D6 (Homo sapiens), sequence (P10635 whole entry, looked up): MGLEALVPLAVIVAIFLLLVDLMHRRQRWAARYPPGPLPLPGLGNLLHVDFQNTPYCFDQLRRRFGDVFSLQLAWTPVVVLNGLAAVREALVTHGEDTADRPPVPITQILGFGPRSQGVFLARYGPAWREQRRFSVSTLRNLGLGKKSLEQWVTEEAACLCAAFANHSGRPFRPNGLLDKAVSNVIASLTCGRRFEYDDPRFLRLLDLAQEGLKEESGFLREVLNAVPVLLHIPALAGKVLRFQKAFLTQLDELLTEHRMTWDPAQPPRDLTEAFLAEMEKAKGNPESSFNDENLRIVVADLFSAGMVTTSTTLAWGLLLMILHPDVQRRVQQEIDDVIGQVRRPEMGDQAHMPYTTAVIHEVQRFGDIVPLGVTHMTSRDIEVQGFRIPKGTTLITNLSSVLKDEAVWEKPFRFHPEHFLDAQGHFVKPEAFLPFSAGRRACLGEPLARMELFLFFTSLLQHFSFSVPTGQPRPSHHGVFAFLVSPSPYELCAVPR
Method in brief: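 CYP2D6 enzyme with pro-luciferin substrate in manufacturer buffer (typically 100 mM KPO4), preincubated 15 min RT with substances (most at 19.5 nM upward); NADPH regeneration system (1x) started 30–45 min RT reaction; P450-Glo luminescence read after 30 min; quinidine as intraplate control.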

[7] = KB-3-1 P-gp reporter qHTS against the NCATS DSHEA and TCM libraries (AID 1919975); conditions: KB-3-1 parental cells, CellTiter-Glo luminescence viability, 72 h; series mostly up to 26.1 µM; note: 0% is about no effect
Method in brief: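 Cell viability qHTS: 500 KB-3-1 cells/well, substances in titration, ~72 h, 37C; luminescent CellTiter-Glo read.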

[8] = biological target: Cytochrome P450 1A2 (Homo sapiens) (UniProt P05177); assay: qHTS for inhibitors of CYPIA2 against the NCATS DSHEA and TCM libraries (AID 1919976); conditions: recombinant CYP1A2 enzyme activity, luminescence; series mostly up to 37 µM;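 note: light from luciferin formed by CYP1A2 from a pro-luciferin substrate; % is set by controls: 0 for no effect and ±100 for the full control effect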
Cytochrome P450 1A2 (Homo sapiens), sequence (P05177 whole entry, looked up): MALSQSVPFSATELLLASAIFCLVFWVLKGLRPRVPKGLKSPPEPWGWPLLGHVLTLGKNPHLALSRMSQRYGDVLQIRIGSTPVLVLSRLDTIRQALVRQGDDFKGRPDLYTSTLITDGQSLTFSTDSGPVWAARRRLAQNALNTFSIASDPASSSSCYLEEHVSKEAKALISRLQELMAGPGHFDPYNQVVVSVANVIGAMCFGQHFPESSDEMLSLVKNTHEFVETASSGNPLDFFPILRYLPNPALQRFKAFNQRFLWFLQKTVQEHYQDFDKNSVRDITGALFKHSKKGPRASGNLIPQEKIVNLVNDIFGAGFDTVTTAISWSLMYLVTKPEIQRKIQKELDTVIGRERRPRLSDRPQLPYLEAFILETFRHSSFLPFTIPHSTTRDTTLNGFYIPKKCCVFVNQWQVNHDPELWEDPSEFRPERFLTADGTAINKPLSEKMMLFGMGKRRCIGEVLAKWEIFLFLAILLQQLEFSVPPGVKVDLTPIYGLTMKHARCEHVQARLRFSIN
Method in brief: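 Enzyme and pro-luciferin substrate, or substrate alone as no-enzyme background, are pre-incubated with test samples for 15 min at room temperature. NADPH regeneration system (1x final) initiates a 30-45 min dark reaction; luciferase detection reagent follows before luminescence reading.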

[9] = qHTS Counterscreen for compound interference against the NCATS DSHEA and TCM libraries (AID 1919978); conditions: firefly luciferase detection reagent interference, luminescence;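 note: compounds preincubated with 1 µM D-luciferin or buffer before detection reagent; % of control where 0% means no effect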
Method in brief: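 Interference check: test samples were incubated with D-luciferin (final 1 uM) or buffer only for 15 min, room temperature, in a qHTS titration up to 39.8 uM, then developed with detection reagent and read by luminescence.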

[10] = Dual reporter qHTS for agonist of Pregnane X Receptor (hPXR) against the NCATS DSHEA and TCM libraries: Fluorescence readout (AID 1920058); conditions: PXR dual reporter cells; series mostly up to 40 µM; note: 0% is about no effect
Method in brief: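 Cells were plated at 2000 per well and allowed to attach for 5 h. Test substances were pinned in and incubated roughly 24 h. CellTiter-Fluor was then added and fluorescence measured after 1 h.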

[11] = biological target: Nuclear receptor subfamily 1 group I member 2 (Homo sapiens) (UniProt O75469); assay: Dual reporter qHTS for agonist of Pregnane X Receptor (hPXR) against the NCATS DSHEA and TCM libraries: Luminescence readout (AID 1920059); conditions: hPXR dual reporter cells, luciferase luminescence agonist; series mostly up to 40 µM; note: 0% is about no effect
Nuclear receptor subfamily 1 group I member 2 (Homo sapiens), sequence (O75469 whole entry, looked up): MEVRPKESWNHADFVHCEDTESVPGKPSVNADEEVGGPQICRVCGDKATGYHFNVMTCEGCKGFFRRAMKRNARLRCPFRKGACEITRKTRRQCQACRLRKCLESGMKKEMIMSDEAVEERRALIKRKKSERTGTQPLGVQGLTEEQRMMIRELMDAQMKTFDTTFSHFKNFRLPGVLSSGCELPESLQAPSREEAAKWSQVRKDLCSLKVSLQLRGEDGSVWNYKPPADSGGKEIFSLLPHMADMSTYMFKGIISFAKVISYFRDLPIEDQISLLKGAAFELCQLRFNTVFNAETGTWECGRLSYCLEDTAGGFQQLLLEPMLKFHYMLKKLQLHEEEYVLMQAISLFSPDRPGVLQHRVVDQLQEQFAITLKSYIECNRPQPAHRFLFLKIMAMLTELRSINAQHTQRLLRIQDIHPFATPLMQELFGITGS
Method in brief: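 hPXR-Luc HepG2 cells, 2000/well in 5% charcoal-stripped FBS medium, attached 5 h, then exposed 24 h at 37C to compounds. Viability by CellTiter-Fluor, then luciferase luminescence with ONE-Glo.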

[12] = biological target: Nuclear receptor subfamily 1 group I member 2 (Homo sapiens) (UniProt O75469); assay: Dual reporter qHTS for antagonist of Pregnane X Receptor (hPXR) against the NCATS DSHEA and TCM libraries: Luminescence Readout (AID 1920060); conditions: hPXR dual reporter cells, luciferase luminescence, antagonist mode; series mostly up to 40 µM;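 note: HepG2 cells carrying hPXR luciferase reporter stimulated with rifampicin at 2 µM; 0% is about no effect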
Method in brief: (§2)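 HepG2 hPXR-Luc, 2000 cells/well, charcoal-stripped FBS medium; 5 h attach; RIF 2 uM final; 24 h 37C/5% CO2; CellTiter-Fluor 1 h, fluor 405/540; ONE-Glo 30 min RT, lum.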

[13] = Dual reporter qHTS for antagonist of Pregnane X Receptor (hPXR) against the NCATS DSHEA and TCM libraries: Fluorescence Readout (AID 1920061); conditions: PXR dual reporter cells, antagonist mode; series mostly up to 40 µM; note: 0% is about no effect
Method in brief: as §2

[14] = at 28.7 µM (top of the series), parasite line A
[15] = at 28.7 µM (top of the series), parasite line B
[16] = at 12.8 µM (top of the series), parasite line A
[17] = at 12.8 µM (top of the series), parasite line B
[18] = measured here: PEO1 parental Z-AUC

NCc1cccnc1
inactive: activity, negative = inhibition [1, 14] -9.24% | activity, negative = inhibition [1, 15] -2.31% | Potency (3D7) | Potency (7G8) | Potency (AA1029) | Potency (AS120) | Potency (ATS189) | Potency (ATS95) | Potency (C2A)

C[N+]1(CCC(C(N)=O)(c2ccccc2)c2ccccc2)CCCCC1
inactive: activity, negative = inhibition [1, 14] -14.5% | activity, negative = inhibition [1, 15] -9.8% | Potency (3D7) | Potency (7G8) | Potency (AA1029) | Potency (AS120) | Potency (ATS189) | Potency (ATS95) | Potency (C2A)

CCC(=O)O[C@H]1CC[C@H]2[C@@H]3CCC4=CC(=O)CC[C@]4(C)[C@H]3CC[C@]12C
inactive: activity, negative = inhibition [1, 16] 4.77% | activity, negative = inhibition [1, 17] 12.2% | Potency (3D7) | Potency (7G8) | Potency (AA1029) | Potency (AS120) | Potency (ATS189) | Potency (ATS95) | Potency (C2A)

O=c1ccc2ccccc2o1
inactive: outcome [2]

CC(C)NCC(O)c1ccc(N)c(C#N)c1 (configuration not stated)
inactive: activity, negative = inhibition [1, 14] 10.9% | activity, negative = inhibition [1, 15] -9.32% | Potency (3D7) | Potency (7G8) | Potency (AA1029) | Potency (AS120) | Potency (ATS189) | Potency (ATS95) | Potency (C2A)

C[C@@H]1C[C@@H]([C@H](O)CC2CC(=O)NC(=O)C2)C(=O)[C@@H](C)C1
active: Potency ([4]; TFE3-RCC UOK109 viability) 0.0469 µM
-1.12: z-score ([4]; TFE3-RCC viability, measured here: UOK124 Z-AUC)
0.0418: Z-AUC ([3]; measured here: PEO4 Z-AUC)
-1.24: z-score ([4]; TFE3-RCC viability, measured here: UOK145 Z-AUC)
-0.0615: Z-AUC [3, 18]
-2.25: z-score ([4]; TFE3-RCC UOK109 viability, measured here: UOK109 Z-AUC)
inactive: Z-AUC [3] 0.13

CCN(CC)C(C)C(=O)c1ccccc1 (configuration not stated)
inactive: activity, negative = inhibition [1, 14] -2.34% | activity, negative = inhibition [1, 15] 12.3% | Potency (3D7) | Potency (7G8) | Potency (AA1029) | Potency (AS120) | Potency (ATS189) | Potency (ATS95) | Potency (C2A)

NC(=O)CN1CCCC1=O
inactive: activity, negative = inhibition [1, 16] -0.277% | activity, negative = inhibition [1, 17] 13.3% | Potency (3D7) | Potency (7G8) | Potency (AA1029) | Potency (AS120) | Potency (ATS189) | Potency (ATS95) | Potency (C2A)

COc1ccc(C(=O)N2CCCC2=O)cc1
0.111: Z-AUC [3, 18]
-0.65: Z-AUC ([3]; measured here: PEO4 Z-AUC)
inactive: Z-AUC [3] -0.603 | activity, negative = inhibition [1, 14] 4.48% | activity, negative = inhibition [1, 15] 11% | Potency (3D7) | Potency (7G8) | Potency (AA1029) | Potency (AS120) | Potency (ATS189) | Potency (ATS95) | Potency (C2A)

CCS(=O)(=O)C(C)(C)S(=O)(=O)CC
inactive: activity, negative = inhibition [1, 14] 9.89% | activity, negative = inhibition [1, 15] 19.2% | Potency (3D7) | Potency (7G8) | Potency (AA1029) | Potency (AS120) | Potency (ATS189) | Potency (ATS95) | Potency (C2A)

OC[C@H]1O[C@@H](OCCc2ccc(O)cc2)[C@H](O)[C@@H](O)[C@H]1O
inactive: outcome [2]

C/C=C/c1ccc(OC)cc1
inactive: outcome [2]

C#C[C@]1(O)C=C[C@H]2[C@@H]3CCC4=CC(=O)CC[C@@H]4[C@H]3CC[C@@]21CC
1.32: Z-AUC ([3]; measured here: PEO4 Z-AUC)
1.82: Z-AUC [3, 18]
inactive: Z-AUC [3] 1.19

CC(C)(O)C(Cl)(Cl)Cl
active: Potency ([1]; parasite line A) 11.2 µM | Potency ([1]; parasite line B) 12.6 µM | Potency (3D7) 2 µM | Potency (7G8) 0.316 µM | Potency (AA1029) 12.6 µM | Potency (AS120) 4.47 µM | Potency (ATS189) 3.16 µM | Potency (ATS95) 10 µM

CCCCCCCCC(=O)NCc1ccc(O)c(OC)c1
inactive: activity, negative = inhibition [1, 14] -0.439% | activity, negative = inhibition [1, 15] 7.79% | Potency (3D7) | Potency (7G8) | Potency (AA1029) | Potency (AS120) | Potency (ATS189) | Potency (ATS95) | Potency (C2A)

C[C@]12CC[C@H](O)CC1=CC[C@@H]1[C@@H]2CC[C@]2(C)C(=O)CC[C@@H]12
0.516: Z-AUC [3, 18]
inactive: outcome [5] | outcome [6] | outcome [7] | outcome [8] | outcome [2] | max response [9] -2.96% | outcome [10] | outcome [11] | outcome [12] | outcome [13] | Z-AUC [3] 1.09
0.608: Z-AUC ([3]; measured here: PEO4 Z-AUC)

C[N+](C)(C)CCOC(=O)C(O)(c1ccccc1)c1ccccc1
inactive: activity, negative = inhibition [1, 14] 12.8% | activity, negative = inhibition [1, 15] 7.74% | Potency (3D7) | Potency (7G8) | Potency (AA1029) | Potency (AS120) | Potency (ATS189) | Potency (ATS95) | Potency (C2A)
